This is an account of results in ChEMBL document CHEMBL2218924, “A broad activity screen in support of a chemogenomic map for kinase signalling research and drug discovery” (Biochem J, 2013).

Molecules are shown by their SMILES.

For orientation: residual activity means the signal under treatment as a percentage of the control signal.

The target of assay [1] is T1, Ephrin type-B receptor 1 (Homo sapiens) (UniProt P54762).
T1 sequence (whole entry): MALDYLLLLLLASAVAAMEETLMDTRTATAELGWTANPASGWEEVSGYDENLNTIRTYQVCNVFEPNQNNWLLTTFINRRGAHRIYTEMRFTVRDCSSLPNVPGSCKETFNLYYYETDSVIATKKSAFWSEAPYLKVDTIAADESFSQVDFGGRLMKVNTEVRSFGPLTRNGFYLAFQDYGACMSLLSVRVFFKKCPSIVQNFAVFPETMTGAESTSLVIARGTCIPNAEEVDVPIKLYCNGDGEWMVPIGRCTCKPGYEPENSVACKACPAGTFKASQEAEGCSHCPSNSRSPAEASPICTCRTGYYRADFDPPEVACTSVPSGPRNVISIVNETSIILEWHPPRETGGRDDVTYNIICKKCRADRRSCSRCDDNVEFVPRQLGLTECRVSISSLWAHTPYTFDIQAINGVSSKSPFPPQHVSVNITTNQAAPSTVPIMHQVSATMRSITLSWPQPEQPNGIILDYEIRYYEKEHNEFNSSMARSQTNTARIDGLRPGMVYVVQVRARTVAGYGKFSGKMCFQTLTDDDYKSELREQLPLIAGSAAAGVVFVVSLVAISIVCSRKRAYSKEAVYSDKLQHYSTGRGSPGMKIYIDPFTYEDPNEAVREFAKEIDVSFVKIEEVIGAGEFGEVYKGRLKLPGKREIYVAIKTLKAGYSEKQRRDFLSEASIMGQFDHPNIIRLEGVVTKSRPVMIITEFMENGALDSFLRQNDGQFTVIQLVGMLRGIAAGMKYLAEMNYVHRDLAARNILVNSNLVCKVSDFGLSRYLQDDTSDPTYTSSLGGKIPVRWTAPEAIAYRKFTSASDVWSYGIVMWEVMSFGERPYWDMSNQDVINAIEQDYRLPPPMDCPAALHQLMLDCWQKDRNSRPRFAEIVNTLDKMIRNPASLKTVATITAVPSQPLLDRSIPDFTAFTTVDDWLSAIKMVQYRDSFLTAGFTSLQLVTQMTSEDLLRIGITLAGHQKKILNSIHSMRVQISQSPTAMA
The settings on record: at 10 µM.

The target of assay [2] is T2, Ephrin type-B receptor 2 (Homo sapiens) (UniProt P29323).
T2 sequence (whole entry): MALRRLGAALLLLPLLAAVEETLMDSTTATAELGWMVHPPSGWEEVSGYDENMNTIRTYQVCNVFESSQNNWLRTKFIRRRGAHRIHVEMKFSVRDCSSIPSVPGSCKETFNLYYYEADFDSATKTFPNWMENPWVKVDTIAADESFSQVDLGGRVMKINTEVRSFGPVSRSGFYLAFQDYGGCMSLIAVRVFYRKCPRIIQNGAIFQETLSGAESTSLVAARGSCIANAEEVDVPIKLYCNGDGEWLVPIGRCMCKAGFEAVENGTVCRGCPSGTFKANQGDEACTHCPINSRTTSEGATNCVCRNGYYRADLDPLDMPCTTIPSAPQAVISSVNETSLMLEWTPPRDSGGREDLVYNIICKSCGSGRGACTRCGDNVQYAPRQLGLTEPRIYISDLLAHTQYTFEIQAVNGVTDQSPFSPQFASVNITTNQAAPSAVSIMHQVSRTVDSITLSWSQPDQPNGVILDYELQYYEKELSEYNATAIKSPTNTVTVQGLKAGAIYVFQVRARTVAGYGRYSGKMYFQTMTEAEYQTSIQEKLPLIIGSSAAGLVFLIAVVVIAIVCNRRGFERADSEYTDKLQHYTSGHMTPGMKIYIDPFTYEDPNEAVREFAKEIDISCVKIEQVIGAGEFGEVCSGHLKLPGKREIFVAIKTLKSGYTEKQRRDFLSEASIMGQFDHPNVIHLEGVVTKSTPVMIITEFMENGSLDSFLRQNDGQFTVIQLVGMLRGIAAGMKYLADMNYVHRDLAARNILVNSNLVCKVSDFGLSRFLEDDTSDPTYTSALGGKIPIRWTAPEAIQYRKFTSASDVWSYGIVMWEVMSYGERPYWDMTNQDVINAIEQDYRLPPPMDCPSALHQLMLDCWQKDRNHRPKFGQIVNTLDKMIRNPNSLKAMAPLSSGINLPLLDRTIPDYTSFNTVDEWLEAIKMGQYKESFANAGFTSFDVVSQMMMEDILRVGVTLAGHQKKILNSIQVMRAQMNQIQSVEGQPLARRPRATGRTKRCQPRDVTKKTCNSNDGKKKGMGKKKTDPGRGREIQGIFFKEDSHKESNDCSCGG
The settings on record: at 1 µM.

For assay [3], the target named is T2, Ephrin type-B receptor 2 (Homo sapiens). The settings on record: at 10 µM.
Assay [4] has as its target T3, Ephrin type-B receptor 3 (Homo sapiens) (UniProt P54753).
T3 sequence (whole entry): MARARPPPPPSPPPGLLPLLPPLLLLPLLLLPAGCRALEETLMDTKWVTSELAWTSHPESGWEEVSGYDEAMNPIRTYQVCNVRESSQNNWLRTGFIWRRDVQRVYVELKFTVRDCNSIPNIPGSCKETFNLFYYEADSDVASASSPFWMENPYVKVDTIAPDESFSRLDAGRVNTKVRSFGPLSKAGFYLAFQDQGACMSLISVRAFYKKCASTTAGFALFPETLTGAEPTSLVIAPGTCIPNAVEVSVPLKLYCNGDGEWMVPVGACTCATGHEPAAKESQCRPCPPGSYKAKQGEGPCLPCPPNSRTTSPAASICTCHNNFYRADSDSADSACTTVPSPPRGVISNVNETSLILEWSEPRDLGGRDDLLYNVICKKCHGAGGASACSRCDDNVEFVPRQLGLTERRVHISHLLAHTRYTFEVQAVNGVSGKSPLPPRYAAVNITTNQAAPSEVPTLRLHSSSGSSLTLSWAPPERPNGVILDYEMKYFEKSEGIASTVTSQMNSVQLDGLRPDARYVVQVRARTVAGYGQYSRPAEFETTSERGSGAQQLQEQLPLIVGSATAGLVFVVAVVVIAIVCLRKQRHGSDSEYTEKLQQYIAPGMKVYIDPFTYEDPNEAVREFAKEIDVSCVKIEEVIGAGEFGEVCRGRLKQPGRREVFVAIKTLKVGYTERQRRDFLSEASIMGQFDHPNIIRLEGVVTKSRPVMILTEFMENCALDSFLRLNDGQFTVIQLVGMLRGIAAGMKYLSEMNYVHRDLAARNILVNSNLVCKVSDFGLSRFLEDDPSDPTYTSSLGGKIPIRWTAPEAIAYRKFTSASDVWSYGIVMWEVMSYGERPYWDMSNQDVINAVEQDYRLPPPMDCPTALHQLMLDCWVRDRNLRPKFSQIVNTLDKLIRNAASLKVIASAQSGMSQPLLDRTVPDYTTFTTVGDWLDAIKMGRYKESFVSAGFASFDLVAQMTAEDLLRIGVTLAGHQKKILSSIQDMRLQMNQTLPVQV
The settings on record: at 1 µM.

The target in assay [5] is T3, Ephrin type-B receptor 3 (Homo sapiens). The settings on record: at 10 µM.
Assay [6] deals with T4, Ephrin type-B receptor 4 (Homo sapiens) (UniProt P54760).
T4 sequence (whole entry): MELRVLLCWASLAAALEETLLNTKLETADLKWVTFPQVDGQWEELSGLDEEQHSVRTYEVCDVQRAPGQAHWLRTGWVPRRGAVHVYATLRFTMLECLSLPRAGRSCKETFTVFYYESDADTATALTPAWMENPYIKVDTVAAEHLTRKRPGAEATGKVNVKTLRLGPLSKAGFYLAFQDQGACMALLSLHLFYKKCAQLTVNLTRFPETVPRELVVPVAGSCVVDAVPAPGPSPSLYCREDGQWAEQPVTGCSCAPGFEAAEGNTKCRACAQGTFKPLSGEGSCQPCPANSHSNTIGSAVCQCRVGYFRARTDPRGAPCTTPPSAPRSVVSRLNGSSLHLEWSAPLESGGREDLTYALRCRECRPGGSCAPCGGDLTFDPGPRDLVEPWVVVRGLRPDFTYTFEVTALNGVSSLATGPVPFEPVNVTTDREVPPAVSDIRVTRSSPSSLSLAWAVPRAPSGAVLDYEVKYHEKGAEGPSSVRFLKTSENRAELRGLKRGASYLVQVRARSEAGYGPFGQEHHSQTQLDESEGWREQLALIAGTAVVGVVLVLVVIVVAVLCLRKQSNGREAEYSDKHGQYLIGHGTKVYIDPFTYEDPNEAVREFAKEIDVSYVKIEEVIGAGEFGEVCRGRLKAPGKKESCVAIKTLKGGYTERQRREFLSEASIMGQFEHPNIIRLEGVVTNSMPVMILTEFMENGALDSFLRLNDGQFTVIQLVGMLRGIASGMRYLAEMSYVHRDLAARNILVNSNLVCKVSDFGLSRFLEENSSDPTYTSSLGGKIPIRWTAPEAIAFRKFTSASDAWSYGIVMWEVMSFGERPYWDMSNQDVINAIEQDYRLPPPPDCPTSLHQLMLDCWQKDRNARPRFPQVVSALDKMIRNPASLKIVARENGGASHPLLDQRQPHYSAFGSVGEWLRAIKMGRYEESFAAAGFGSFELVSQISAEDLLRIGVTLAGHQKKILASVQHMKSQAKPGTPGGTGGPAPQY
The settings on record: at 1 µM.

The target of assay [7] is T4, Ephrin type-B receptor 4 (Homo sapiens). The settings on record: at 10 µM.
The target in assay [8] is Receptor tyrosine-protein kinase erbB-4 (Homo sapiens) (UniProt Q15303). The settings on record: at 1 µM.
Assay [9] shares this target. The settings on record: at 10 µM.
For assay [10], the target named is Focal adhesion kinase 1 (Homo sapiens) (UniProt Q05397). The settings on record: at 1 µM.
Sequence of Focal adhesion kinase 1 (Homo sapiens) (Q05397 2-1052 limits assumed): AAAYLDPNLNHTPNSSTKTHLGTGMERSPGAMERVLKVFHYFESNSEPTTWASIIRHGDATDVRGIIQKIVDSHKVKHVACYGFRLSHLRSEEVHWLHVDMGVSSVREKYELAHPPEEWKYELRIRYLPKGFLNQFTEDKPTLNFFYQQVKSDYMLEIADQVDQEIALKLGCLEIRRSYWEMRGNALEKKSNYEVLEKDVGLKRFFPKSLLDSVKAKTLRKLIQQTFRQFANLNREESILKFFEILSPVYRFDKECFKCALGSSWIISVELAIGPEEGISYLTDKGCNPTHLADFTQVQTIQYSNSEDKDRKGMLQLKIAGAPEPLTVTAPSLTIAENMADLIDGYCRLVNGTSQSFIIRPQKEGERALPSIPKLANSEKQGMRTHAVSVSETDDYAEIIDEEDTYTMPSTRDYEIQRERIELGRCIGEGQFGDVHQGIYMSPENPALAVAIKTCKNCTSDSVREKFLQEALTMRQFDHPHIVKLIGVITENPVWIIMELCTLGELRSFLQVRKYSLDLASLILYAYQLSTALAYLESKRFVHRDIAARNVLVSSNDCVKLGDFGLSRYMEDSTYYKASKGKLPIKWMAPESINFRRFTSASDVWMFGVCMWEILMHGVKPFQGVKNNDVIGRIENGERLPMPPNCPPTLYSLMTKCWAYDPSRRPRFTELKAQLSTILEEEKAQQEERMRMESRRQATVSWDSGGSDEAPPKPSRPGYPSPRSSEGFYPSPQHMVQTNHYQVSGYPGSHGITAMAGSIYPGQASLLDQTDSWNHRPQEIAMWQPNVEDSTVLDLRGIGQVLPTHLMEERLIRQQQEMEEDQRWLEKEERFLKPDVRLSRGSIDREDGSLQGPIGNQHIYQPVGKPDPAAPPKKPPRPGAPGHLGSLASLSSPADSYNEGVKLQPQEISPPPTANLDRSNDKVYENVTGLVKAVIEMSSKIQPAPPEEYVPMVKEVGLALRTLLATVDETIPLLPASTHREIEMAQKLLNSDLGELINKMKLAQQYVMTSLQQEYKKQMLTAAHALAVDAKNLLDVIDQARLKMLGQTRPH

Sequence of Receptor tyrosine-protein kinase erbB-4 (Homo sapiens) (Q15303 whole entry): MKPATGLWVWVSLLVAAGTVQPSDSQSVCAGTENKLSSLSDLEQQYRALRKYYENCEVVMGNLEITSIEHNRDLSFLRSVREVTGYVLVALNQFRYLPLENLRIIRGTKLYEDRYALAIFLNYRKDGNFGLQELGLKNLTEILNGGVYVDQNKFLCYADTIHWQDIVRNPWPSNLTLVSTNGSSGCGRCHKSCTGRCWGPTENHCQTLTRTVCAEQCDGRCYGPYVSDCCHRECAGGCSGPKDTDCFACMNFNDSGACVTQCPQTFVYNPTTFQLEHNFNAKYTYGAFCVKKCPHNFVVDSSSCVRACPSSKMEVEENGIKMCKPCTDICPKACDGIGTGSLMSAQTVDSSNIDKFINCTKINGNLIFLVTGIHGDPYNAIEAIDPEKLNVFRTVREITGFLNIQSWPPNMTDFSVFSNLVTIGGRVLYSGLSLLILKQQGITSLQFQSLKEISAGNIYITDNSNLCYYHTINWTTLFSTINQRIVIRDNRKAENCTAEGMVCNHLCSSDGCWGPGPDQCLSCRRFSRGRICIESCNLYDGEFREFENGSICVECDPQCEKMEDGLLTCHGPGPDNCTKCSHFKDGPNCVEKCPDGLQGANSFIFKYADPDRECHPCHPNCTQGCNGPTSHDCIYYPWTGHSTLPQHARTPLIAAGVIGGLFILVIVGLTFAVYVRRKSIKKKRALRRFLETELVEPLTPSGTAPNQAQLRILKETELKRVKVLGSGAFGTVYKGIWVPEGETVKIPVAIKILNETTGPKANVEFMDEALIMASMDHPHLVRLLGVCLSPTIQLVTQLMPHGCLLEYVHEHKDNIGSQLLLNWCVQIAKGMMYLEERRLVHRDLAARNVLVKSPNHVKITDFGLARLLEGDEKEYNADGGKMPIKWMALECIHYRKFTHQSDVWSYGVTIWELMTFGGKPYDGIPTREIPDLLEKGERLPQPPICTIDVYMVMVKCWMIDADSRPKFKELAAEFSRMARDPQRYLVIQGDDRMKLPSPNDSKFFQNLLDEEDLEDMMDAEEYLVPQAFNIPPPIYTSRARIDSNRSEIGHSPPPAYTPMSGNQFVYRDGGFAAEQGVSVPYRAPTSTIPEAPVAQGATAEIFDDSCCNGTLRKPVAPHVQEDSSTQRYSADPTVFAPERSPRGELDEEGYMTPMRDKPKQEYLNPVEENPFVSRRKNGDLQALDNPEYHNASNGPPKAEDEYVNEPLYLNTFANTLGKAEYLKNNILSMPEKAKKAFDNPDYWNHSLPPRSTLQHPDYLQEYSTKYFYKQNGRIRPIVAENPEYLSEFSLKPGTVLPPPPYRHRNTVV

For `CC[n+]1c(/C=C/N(C)c2ccccc2)n(-c2ccccc2)c2ccc(-c3nc4ccccc4s3)cc21`, the residual activity was 56% in assay [1]; 136% in assay [2]; 129% in assay [3]; 131% (inactive) in assay [4]; 160% in assay [5]; 114% in assay [6]. In addition, the residual activity in [7] was found to be 159%; in [8], 79%; in [9], 99%; in [10] it was 144%.

Turning to `O=C1NC(=O)c2c1c1c3ccccc3[nH]c1c1[nH]c3cc(Br)ccc3c21`, the residual activity in [1] was 98%; in [2], 106%; in assay [3] it was 101%; in [4], 107% (inactive); in [5], 83%; in assay [6], 102%. The residual activity in assay [7] is 93%; in assay [8], 95%; in assay [9] it was 83%; in assay [10] it was 98%.

Consider `COc1cccc(-c2cc(=O)c3ccccc3o2)c1N`, for which the residual activity in assay [1] was 100%; in assay [2], 118%; in [3], 132%; in assay [4], 107% (inactive); in assay [5] it was 112%; in assay [6] it was 94%. Besides, the residual activity in [7] was found to be 109%; in assay [8], 90%; in assay [9], 93%; in assay [10], 115%.

Take `Cc1ccc(NC2=CC(=O)c3sc(C)nc3C2=O)cc1`: the residual activity in assay [1] was 97%; in [2], 123%; in assay [3], 121%; in assay [4], 104% (inactive); in [5], 99%; in [6] it was 98%. The residual activity in [7] amounted to 96%; in [8], 77%; in assay [9], 88%; in assay [10], 96%.

`Oc1n[nH]c2nnc(-c3c(-c4ccccc4)nn4ccccc34)cc12`: the residual activity in [1] was 83%; in assay [2], 123%; in assay [3], 128%; in assay [4], 109% (inactive); in [5] it was 103%; in assay [6] it was 86%. Also, the residual activity worked out at 80% in assay [7], 92% in [8], 75% in assay [9] and 98% in assay [10].

As for `COc1ccc(CNc2nc(N(CCO)CCO)nc3c2ncn3C(C)C)cc1`, the residual activity in assay [1] is 77%; in [2], 113%; in assay [3], 106%; in assay [4], 113% (inactive); in assay [5] it was 107%; in assay [6], 87%. Also, the residual activity in assay [7] turned out to be 77%; in assay [8], 91%; in [9], 101%; in [10], 91%.

For the molecule `O=C1Nc2ccccc2/C1=C1/Nc2ccccc2/C1=N\OCCC(O)CO` (centres undefined), the residual activity in assay [1] is 8%; in [2] it was 82%; in assay [3], 12%; in assay [4], 117% (inactive); in assay [5], 112%; in assay [6], 49%. In addition, the residual activity in [7] was found to be 4%; in assay [8], 107%; in assay [9] it was 105%; in [10] it was 16%.

Regarding `CO[C@H]1[C@@H](OC)C[C@H](C)[C@@H](OC)C2=CC(=O)C=C(NC(=O)/C(C)=C/C=C/[C@H](OC)[C@@H](OC(N)=O)/C(C)=C/[C@@H]1C)C2=O`, the residual activity is 103% in assay [1]; 115% in [2]; 128% in assay [3]; 111% (inactive) in assay [4]; 102% in [5]; 94% in assay [6]. Further, the residual activity came to 113% in assay [7], 92% in assay [8], 67% in assay [9] and 110% in assay [10].

For `O=C(Nc1cccc(Nc2nccc(Nc3cccc(C(F)(F)F)c3)n2)c1)C1CC1`, the residual activity in assay [1] was 7%; in assay [2], 93%; in assay [3], 26%; in [4], 106% (inactive); in assay [5] it was 113%; in [6], 109%. The residual activity in assay [7] was determined as 10%; in [8] it was 98%; in assay [9], 96%; in [10], 51%.

Take `Oc1c2ccccc2c2c3c(cccc13)N=N2`: the residual activity stood at 29% in [1]; 101% in [2]; 95% in [3]; 81% in [5]; 89% in assay [6]; 55% in assay [7]. For the same molecule, the residual activity in [8] was determined as 104%; in [9], 97%; in assay [10], 52%.
